PubChem BioAssay

test: growth of efflux-deficient E. coli DRC39 – strain DRC39, OD650, 24 h, E. coli filamentation inducers, primary screen (AID 1178);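 also: growth measured as culture turbidity by optical density at 650 nm; test concentration not given here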; details: E. coli DRC39 acrAB, higher = more signal, called active from +8 up or from −8 down

z-score, inactive:
COc1cc(OC)c(C(O)C2C=CC3C(=O)N(c4ccccc4)C(=O)C3N2Nc2ccc(C#N)cc2)cc1Br (stereo not given) -0.628
COc1ccc([Si](C)(C)[C@@H]2[C@@H](CC(=O)N3CCC[C@H]3CO)O[C@]3(C(=O)N(Cc4ccc(N5C(=O)c6cccc7cccc5c67)cc4)c4ccccc43)[C@H]2C)cc1 0.3
CC=CC(O)C1C=CC2C(=O)N(c3ccccc3)C(=O)C2N1Nc1ccccc1 (stereo not given) 0.176
CC(C)C(=C=CC[C@@H](O)c1ccccc1OCCO)C[C@@H](O)COCc1ccccc1 2.28
CC(C)(C)N1CC=CC23O[C@@H]4C=CCOC(=O)[C@@H]4[C@H]2C(=O)N(CCCO)[C@@H]3C1=O (stereo not given in full) -1.04
COc1c(C)cc(-c2cc3c(c(-c4ccccc4)n2)[Si](C(C)C)(C(C)C)OC3)cc1C 0.762
Cc1ccc(S[C@]2(C(=O)NCC(C)C)CC(=O)N(Cc3ccccc3Cl)[C@@H]2c2ccc(CO)cc2I)cc1 -0.0158
O=C1O[C@@H](c2ccccc2)[C@@H](c2ccccc2)N2[C@@H](c3ccccc3OCCO)[C@]3(C(=O)Nc4ccc(C#CC5=CCCCC5)cc43)[C@@H](C(=O)NC[C@H](O)c3ccccc3)[C@H]12 -0.0029
O=C(O)[C@H](Cc1ccccc1)n1cc(-c2ccccn2)nn1 -0.256
CC1CC/C=C\[C@H]2OC34C=CCN(CCN5CCOCC5)C(=O)[C@H]3N(CCO)C(=O)[C@@H]4C2C(=O)O1 (stereo not given in full) -0.0987
CCOC(=O)C[C@H]1[C@H](OC(=O)c2ccc(-c3ccccc3)cc2)[C@@H](NC(=O)C2CCCCC2)c2cc(OCCCO)ccc2N1C(=O)c1ccccc1 -0.406
COCCCNC(=O)[C@@]1(Sc2ccc(C)cc2)CC(=O)N(Cc2cc(C(F)(F)F)cc(C(F)(F)F)c2)[C@@H]1c1ccc(CO)cc1 0.0881
CCCC[C@@H]1C[C@H]1[C@@H](NC(=O)c1cccnc1)c1ccc(-c2ccccc2)cc1 -0.88
O=C1O[C@@H](c2ccccc2)[C@@H](c2ccccc2)N2[C@@H](c3ccc(O)cc3)[C@]3(C(=O)Nc4ccc(C#CCCO)cc43)[C@@H](C(=O)Nc3nc4ccccc4s3)[C@H]12 -0.0791
O=C(O)[C@]1(Cc2ccccc2)N=C(c2ccc(OCCCO)cc2)O[C@@H]1c1ccccc1 0.0717
Cc1ccc(S[C@]2(C(=O)NCc3ccccc3)CC(=O)N(C(C)C)[C@@H]2c2ccc(CO)cc2I)cc1 0.484
Cc1ccc(C(C)CC(O)C2C=CC3C(=O)N(c4ccccc4)C(=O)C3N2Nc2ccc(C(C)C)cc2)o1 (stereo not given) -0.751
C=CC[C@]12N=C(c3ccc(OCCCO)cc3)O[C@H]1c1ccccc1N(C)C2=O 0.105
C=C(COC)/C(=C/C[C@@H](OC(=O)c1ccncc1)c1ccc(CO)o1)c1cnc2ccccc2c1 0.16
O=C1NC(=O)C2C1C=CC(C(O)c1cc(C(F)(F)F)cc(C(F)(F)F)c1)N2Nc1ccc(Cl)cc1Cl (stereo not given) -1.14
